# Assay results published in the supplement of paper PMC8728848.
# Many of the other results were omitted from the sample, so the strongest signals are more common in it than they were.
# B1: ECA (Erythrina cristagalli), P83410 (protein)
# chain: VETISFSFSEFEPGNDNLTLQGAALITQSGVLQLTKINQNGMPAWDSTGRTLYTKPVHMWDSTTGTVASFETRFSFSIEQPYTRPLPADGLVFFMGPTKSKPAQGYGYLGVFNNSKQDNSYQTLAVEFDTFSNPWDPPQVPHIGIDVNSIRSIKTQPFQLDNGQVANVVIKYDAPSKILHVVLVYPSSGAIYTIAEIVDVKQVLPDWVDVGLSGATGAQRDAAETHDVYSWSFQASLPE
# Experiments:
# Test in all cases: glycan array binding signal (z-score within array); higher = stronger binding
# Settings in all cases: glycan notation: IUPAC condensed, linker removed
# [1] = biological target: Fuc(a1-2)Gal(b1-3)GalNAc(b1-3)Gal(a1-4)Gal(b1-4)Glc
# In short: (§1)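 The binding signal is a Z-score computed within each array and averaged over linkers. Arrays of the same protein sequence at different concentrations or buffers were also averaged together. Data originate from 3228 arrays in the Consortium for Functional Glycomics database, kept only where the protein sequence was available.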
# [2] = biological target: Fuc(a1-2)Gal(b1-3)[Fuc(a1-4)]GlcNAc(b1-3)[Gal(b1-4)GlcNAc(b1-6)]Gal(b1-4)Glc
# In short: as §1
# [3] = biological target: Fuc(a1-2)Gal(b1-4)[Fuc(a1-3)]GlcNAc(b1-3)GalNAc
# In short: as §1
# [4] = biological target: Fuc(a1-2)Gal6S(b1-4)Glc6S
# In short: as §1
# [5] = biological target: Fuc(a1-2)[Gal(a1-3)]Gal(b1-4)GlcNAc(b1-2)Man
# In short: as §1
# [6] = biological target: Fuc(a1-2)[Gal(a1-3)]Gal(b1-4)GlcNAc(b1-6)GalNAc
# In short: as §1
# [7] = biological target: Fuc(a1-2)[Gal(a1-3)]Gal(b1-4)[Fuc(a1-3)]GlcNAc(b1-3)GalNAc
# In short: as §1
# [8] = biological target: Fuc(a1-3)[GalNAc(b1-4)]GlcNAc
# In short: as §1
# [9] = biological target: Gal(a1-3)Gal(b1-4)GlcNAc(b1-2)Man
# In short: as §1
# [10] = biological target: Gal(a1-3)Gal(b1-4)[Fuc(a1-3)]GlcNAc(b1-2)Man(a1-3)[Gal(a1-3)Gal(b1-4)[Fuc(a1-3)]GlcNAc(b1-2)Man(a1-6)]Man(b1-4)GlcNAc(b1-4)GlcNAc
# In short: as §1
# [11] = biological target: Gal(b1-3)GlcNAc(a1-6)Gal(b1-4)GlcNAc
# In short: as §1
# [12] = biological target: Gal(b1-3)GlcNAc(b1-6)GalNAc
# In short: as §1
# [13] = biological target: Gal(b1-3)[Fuc(a1-4)]GlcNAc
# In short: as §1
# [14] = biological target: Gal(b1-4)GlcNAc(b1-3)Gal(b1-4)GlcNAc(b1-2)Man(a1-3)[Gal(b1-4)GlcNAc(b1-3)Gal(b1-4)GlcNAc(b1-2)Man(a1-6)]Man(b1-4)GlcNAc(b1-4)GlcNAc
# In short: as §1
# [15] = biological target: Gal(b1-4)GlcNAc(b1-3)Gal(b1-4)GlcNAc(b1-2)[Gal(b1-4)GlcNAc(b1-3)Gal(b1-4)GlcNAc(b1-6)]Man(a1-6)[Gal(b1-4)GlcNAc(b1-3)Gal(b1-4)GlcNAc(b1-2)Man(a1-3)]Man(b1-4)GlcNAc(b1-4)[Fuc(a1-6)]GlcNAc
# In short: as §1
# [16] = biological target: Gal(b1-4)GlcNAc(b1-3)Gal(b1-4)GlcNAc(b1-3)Gal(b1-4)GlcNAc(b1-2)Man(a1-3)[Gal(b1-4)GlcNAc(b1-3)Gal(b1-4)GlcNAc(b1-3)Gal(b1-4)GlcNAc(b1-2)Man(a1-6)]Man(b1-4)GlcNAc(b1-4)GlcNAc
# In short: as §1
# [17] = biological target: Gal(b1-4)GlcNAc(b1-3)Gal(b1-4)GlcNAc(b1-3)Gal(b1-4)GlcNAc(b1-2)[Gal(b1-4)GlcNAc(b1-3)Gal(b1-4)GlcNAc(b1-3)Gal(b1-4)GlcNAc(b1-6)]Man(a1-6)[Gal(b1-4)GlcNAc(b1-3)Gal(b1-4)GlcNAc(b1-3)Gal(b1-4)GlcNAc(b1-2)Man(a1-3)]Man(b1-4)GlcNAc(b1-4)[Fuc(a1-6)]GlcNAc
# In short: as §1
# [18] = biological target: Gal(b1-4)GlcNAc(b1-3)Gal(b1-4)GlcNAc(b1-3)[Gal(b1-4)GlcNAc(b1-3)Gal(b1-4)GlcNAc(b1-6)]GalNAc
# In short: as §1
# [19] = biological target: Gal(b1-4)GlcNAc(b1-3)Gal(b1-4)GlcNAc(b1-6)[Gal(b1-3)]GalNAc
# In short: as §1
# [20] = biological target: Gal(b1-4)GlcNAc(b1-3)[Gal(b1-4)GlcNAc(b1-6)]GalNAc
# In short: as §1
# [21] = biological target: Gal(b1-4)GlcNAc(b1-6)Gal(b1-4)GlcNAc(b1-6)GalNAc
# In short: as §1
# GalNAc(a1-3)GalNAc = biological target: GalNAc(a1-3)GalNAc
# In short: as §1
# GalNAc(b1-3)Gal = biological target: GalNAc(b1-3)Gal
# In short: as §1
# GalNAc3S(b1-4)GlcNAc3S = biological target: GalNAc3S(b1-4)GlcNAc3S
# In short: as §1
# Glc(a1-4)Glc = biological target: Glc(a1-4)Glc
# In short: as §1
# [22] = biological target: GlcNAc(b1-3)Gal(b1-4)GlcNAc(b1-3)Gal(b1-4)GlcNAc(b1-2)Man(a1-3)[GlcNAc(b1-3)Gal(b1-4)GlcNAc(b1-3)Gal(b1-4)GlcNAc(b1-2)Man(a1-6)]Man(b1-4)GlcNAc(b1-4)GlcNAc
# In short: as §1
# [23] = biological target: GlcNAc(b1-3)Gal(b1-4)GlcNAc(b1-3)Gal(b1-4)GlcNAc(b1-2)[GlcNAc(b1-3)Gal(b1-4)GlcNAc(b1-3)Gal(b1-4)GlcNAc(b1-6)]Man(a1-6)[GlcNAc(b1-3)Gal(b1-4)GlcNAc(b1-3)Gal(b1-4)GlcNAc(b1-2)Man(a1-3)]Man(b1-4)GlcNAc(b1-4)[Fuc(a1-6)]GlcNAc
# In short: as §1
# [24] = biological target: GlcNAc(b1-3)Gal(b1-4)GlcNAc(b1-3)Gal(b1-4)GlcNAc(b1-3)Gal(b1-4)GlcNAc(b1-3)Gal(b1-4)GlcNAc(b1-2)Man(a1-3)[GlcNAc(b1-3)Gal(b1-4)GlcNAc(b1-3)Gal(b1-4)GlcNAc(b1-3)Gal(b1-4)GlcNAc(b1-3)Gal(b1-4)GlcNAc(b1-2)Man(a1-6)]Man(b1-4)GlcNAc(b1-4)[Fuc(a1-6)]GlcNAc
# In short: as §1
# [25] = biological target: GlcNAc(b1-3)Gal(b1-4)GlcNAc(b1-6)[Gal(b1-3)]GalNAc
# In short: as §1
# GlcNAc(b1-3)GalNAc = biological target: GlcNAc(b1-3)GalNAc
# In short: as §1
# [26] = biological target: GlcNAc(b1-3)[GlcNAc(b1-6)]GlcNAc(b1-4)GlcNAc
# In short: as §1
# [27] = biological target: GlcNAc(b1-4)[GlcNAc(b1-6)]GalNAc
# In short: as §1
# [28] = biological target: GlcNAc6S(b1-3)Gal(b1-4)GlcNAc
# In short: as §1
# Man(a1-2)Man(a1-3)Man = biological target: Man(a1-2)Man(a1-3)Man
# In short: as §1
# [29] = biological target: Man(a1-2)Man(a1-3)[Man(a1-2)Man(a1-6)]Man(a1-6)[Man(a1-2)Man(a1-2)Man(a1-3)]Man
# In short: as §1
# [30] = biological target: Man(a1-3)[Man(a1-6)]Man(a1-6)[Man(a1-2)Man(a1-3)]Man(b1-4)GlcNAc(b1-4)GlcNAc
# In short: as §1
# [31] = biological target: Man(a1-3)[Man(a1-6)]Man(a1-6)[Man(a1-3)]Man(b1-4)GlcNAc(b1-4)GlcNAc
# In short: as §1
# [32] = biological target: Neu5Ac(a2-3)Gal(b1-3)GlcNAc
# In short: as §1
# [33] = biological target: Neu5Ac(a2-3)Gal(b1-4)GlcNAc(b1-3)Gal(b1-4)GlcNAc(b1-3)Gal(b1-4)GlcNAc(b1-2)Man(a1-3)[Neu5Ac(a2-3)Gal(b1-4)GlcNAc(b1-3)Gal(b1-4)GlcNAc(b1-3)Gal(b1-4)GlcNAc(b1-2)Man(a1-6)]GalNAc
# In short: as §1
# [34] = biological target: Neu5Ac(a2-3)Gal(b1-4)GlcNAc(b1-3)Gal(b1-4)GlcNAc(b1-3)GalNAc
# In short: as §1
# [35] = biological target: Neu5Ac(a2-3)Gal(b1-4)[Fuc(a1-3)]GlcNAc(b1-3)GalNAc
# In short: as §1
# Neu5Ac(a2-6)Gal = biological target: Neu5Ac(a2-6)Gal
# In short: as §1
# [36] = biological target: Neu5Ac(a2-6)Gal(b1-4)GlcNAc(b1-3)Gal(b1-4)GlcNAc(b1-3)Gal(b1-4)GlcNAc
# In short: as §1
# [37] = biological target: Neu5Ac(a2-6)Gal(b1-4)GlcNAc(b1-3)Gal(b1-4)GlcNAc(b1-3)Gal(b1-4)GlcNAc(b1-2)Man(a1-3)[Neu5Ac(a2-6)Gal(b1-4)GlcNAc(b1-3)Gal(b1-4)GlcNAc(b1-3)Gal(b1-4)GlcNAc(b1-2)Man(a1-6)]GalNAc
# In short: as §1
# [38] = biological target: Neu5Ac(a2-6)Gal(b1-4)GlcNAc(b1-3)Gal(b1-4)GlcNAc(b1-6)[Gal(b1-3)]GalNAc
# In short: as §1
# [39] = biological target: Neu5Ac(a2-8)Neu5Ac(a2-3)Gal(b1-3)GalNAc(b1-4)[Neu5Ac(a2-8)Neu5Ac(a2-3)]Gal(b1-4)Glc
# In short: as §1
# [40] = biological target: Neu5Ac(a2-8)Neu5Ac(a2-8)Neu5Ac(a2-3)[Gal(b1-3)GalNAc(b1-4)]Gal(b1-4)Glc
# In short: as §1
# [41] = biological target: Neu5Ac(b2-6)Gal(b1-4)GlcNAc
# In short: as §1
# [42] = biological target: Neu5Gc(a2-3)Gal(b1-4)GlcNAc
# In short: as §1
binder,measurement,setting,value
B1,glycan array binding signal (z-score),[1],-0.125
same,glycan array binding signal (z-score),[2],-0.309
same,glycan array binding signal (z-score),[3],0.542
same,glycan array binding signal (z-score),[4],-0.123
same,glycan array binding signal (z-score),[5],-0.485
same,glycan array binding signal (z-score),[6],-0.455
same,glycan array binding signal (z-score),[7],-0.399
same,glycan array binding signal (z-score),[8],-0.226
same,glycan array binding signal (z-score),[9],-0.517
same,glycan array binding signal (z-score),[10],10.5
same,glycan array binding signal (z-score),[11],-0.325
same,glycan array binding signal (z-score),[12],-0.491
same,glycan array binding signal (z-score),[13],-0.234
same,glycan array binding signal (z-score),[14],3.88
same,glycan array binding signal (z-score),[15],0.699
same,glycan array binding signal (z-score),[16],4.58
same,glycan array binding signal (z-score),[17],1.81
same,glycan array binding signal (z-score),[18],4.2
same,glycan array binding signal (z-score),[19],4.88
same,glycan array binding signal (z-score),[20],5.59
same,glycan array binding signal (z-score),[21],5.39
same,glycan array binding signal (z-score),GalNAc(a1-3)GalNAc,-0.186
same,glycan array binding signal (z-score),GalNAc(b1-3)Gal,-0.272
same,glycan array binding signal (z-score),GalNAc3S(b1-4)GlcNAc3S,-0.509
same,glycan array binding signal (z-score),Glc(a1-4)Glc,-0.148
same,glycan array binding signal (z-score),[22],3.72
same,glycan array binding signal (z-score),[23],3.4
same,glycan array binding signal (z-score),[24],0.151
same,glycan array binding signal (z-score),[25],-0.412
same,glycan array binding signal (z-score),GlcNAc(b1-3)GalNAc,-0.366
same,glycan array binding signal (z-score),[26],-0.277
same,glycan array binding signal (z-score),[27],-0.228
same,glycan array binding signal (z-score),[28],-0.243
same,glycan array binding signal (z-score),Man(a1-2)Man(a1-3)Man,-0.285
same,glycan array binding signal (z-score),[29],-0.091
same,glycan array binding signal (z-score),[30],1.29
same,glycan array binding signal (z-score),[31],-0.177
same,glycan array binding signal (z-score),[32],-0.269
same,glycan array binding signal (z-score),[33],7.35
same,glycan array binding signal (z-score),[34],-0.407
same,glycan array binding signal (z-score),[35],0.567
same,glycan array binding signal (z-score),Neu5Ac(a2-6)Gal,-0.208
same,glycan array binding signal (z-score),[36],-0.578
same,glycan array binding signal (z-score),[37],5.2
same,glycan array binding signal (z-score),[38],0.104
same,glycan array binding signal (z-score),[39],-0.352
same,glycan array binding signal (z-score),[40],0.194
same,glycan array binding signal (z-score),[41],-0.088
same,glycan array binding signal (z-score),[42],-0.327
